Compounds with a hit are over-represented: about 10% of the library has one in this group of screens.
CCT modulator: High-Throughput Screening for Modulators of Cytosolic Chaperonin Activity | hit rate 0.3% among 360,000 | AID 651819, 2012 | purified chaperonin ATPase assay, HTRF ADP detection, 30 min | activity change, % (concentration not given with the values), hits read low; in the data active means activity change below about -30%; further: on the % scale 0 is the no-effect control and ±100 the full control effect
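ATPase activity: ADP formed was measured by HTRF Transcreener (665/615 nm ratio) after 30 min at 37 deg C with 10 uM ATP. Compounds screened at one 76 uM concentration against 40 or 20 nM TRiC in Tris pH 7.4/KCl/MgCl2/DTT buffer.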
VDR inh: Inhibitors of the vitamin D receptor (VDR): qHTS | AID 504847, 2011 | Vitamin D3 receptor (Homo sapiens), P11473 | VDR-SRC2-3 peptide fluorescence polarization, 2 h | hit rate 0.93% among 400,000 | Potency, µM, inactives show max response, negative = inhibition, most hits filed as inhibitors; further: potency means the concentration at half of the fitted maximal effect; on the % scale 0 is the no-effect control and ±100 the full control effect
Target sequence (P11473 whole entry, looked up): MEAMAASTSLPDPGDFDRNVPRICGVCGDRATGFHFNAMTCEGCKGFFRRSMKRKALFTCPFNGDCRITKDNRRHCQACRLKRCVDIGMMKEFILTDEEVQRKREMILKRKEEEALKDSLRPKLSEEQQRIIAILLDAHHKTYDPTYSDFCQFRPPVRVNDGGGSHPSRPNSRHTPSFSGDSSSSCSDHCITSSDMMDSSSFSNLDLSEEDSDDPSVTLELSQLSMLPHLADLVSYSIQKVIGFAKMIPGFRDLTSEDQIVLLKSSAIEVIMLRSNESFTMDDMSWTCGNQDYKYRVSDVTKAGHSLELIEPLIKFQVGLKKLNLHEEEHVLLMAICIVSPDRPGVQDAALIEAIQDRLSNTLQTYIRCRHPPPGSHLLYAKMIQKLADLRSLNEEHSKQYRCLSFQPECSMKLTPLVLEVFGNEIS
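FP read-out; VDR + SRC2-3 coactivator peptide; 23 nl compound by pintool; 2 h RT incubation; reagents held at 4 deg C, protected from light.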
G9a inh: qHTS Assay for Inhibitors of Histone Lysine Methyltransferase G9a; Potency, µM (series often up to 102 µM), for the others: top-dose activity, negative = inhibition, usual class: inhibitors; G9a H3K9 monomethylation, AlphaScreen, 2 h; hit rate 8.8% among 350,000; further: potency means the concentration at half of the fitted maximal effect; on the % scale 0 is the no-effect control and ±100 the full control effect; nearly all actives have a fitted effect of over 75% in size
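G9a (20 nM) preincubated 15 min RT with compounds, then 500 nM biotinylated H3K9 peptide and 20 uM SAM added; 2 h RT reaction. Monomethyl-H3K9 product detected by AlphaScreen with anti-H3K9me1 antibody, streptavidin donor and anti-rabbit IgG acceptor beads.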
Sfp PPTase inh: qHTS Assay for Inhibitors of Bacillus subtilis Sfp phosphopantetheinyl transferase (PPTase); Potency, µM, inactives show largest response in the series, negative = inhibition, most hits filed as inhibitors; 4'-phosphopantetheinyl transferase ffp (Bacillus subtilis), Q9F4F7; hit rate 3.5% among 310,000; AID 1490, 2009; Biochemical Sfp PPTase activity, qHTS;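 further: the enzyme is Sfp with the accession as filed and its product quenches rhodamine fluorescence; potency means the concentration at half of the fitted maximal effect; 0% = enzyme reaction without inhibitor and -100% = no enzyme wells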
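Step 1, compound plus 15 nM Sfp-PPTase, 15 min, room temperature. Step 2, add rhodamine-CoA (5 uM) and BHQ-2-YbbR (12.5 uM). Step 3, read 525/598 nm fluorescence at 0 and 30 min.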
Mm-Cpn inhibitor: Inhibitors of TCP-1 ring complex (TRiC) of Methanococcus maripaludis (MmCpn): qHTS. Chaperonin Mm-Cpn (Methanococcus maripaludis). purified Mm-Cpn ATPase, ADP Transcreener TR-FRET. Potency, µM (doses to about 76.9 µM), for inactives: at the top dose activity, negative = inhibition, most hits filed as inhibitors. hit rate 0.031% among 330,000. AID 504842, 2011; further: potency means the concentration at half of the fitted maximal effect; on the % scale 0 is the no-effect control and ±100 the full control effect; nearly all actives have a fitted effect of over 80% in size
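Purified archaeal Mm-CPN (25nM final) preincubated 10 min at 37degC with compound, then 10uM ATP for 30 min at 37degC; ADP measured by HTRF Transcreener TR-FRET; buffer 30 mM TRIS pH 7.4, 100mM KCl, 5mM MgCl2, 1mM DTT.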
PLK1 PBD inh: qHTS for Inhibitors of PLK1-PDB (polo-like kinase 1 - polo-box domain): Primary Screen | Serine/threonine-protein kinase PLK1 (Homo sapiens), P53350 | Plk1 PBD binding of FITC phosphopeptide, fluorescence polarization | Potency, µM, for inactives: max response, negative = inhibition, most hits filed as inhibitors | hit rate 2.8% among 360,000; further: potency means the concentration at half of the fitted maximal effect; series mostly up to about 57 µM; on the % scale 0 is the no-effect control and ±100 the full control effect; nearly all actives have a fitted effect of over 65% in size
VDR confirm: qHTS for Inhibitors of the vitamin D receptor (VDR): Hit Validation in Primary Screen; shares compounds with VDR inh; VDR-coactivator inhibition assay, qHTS confirmation; Potency, µM, hits mostly inhibitors; hit rate 89% among 840; further: potency means the concentration at half of the fitted maximal effect
VDR FP fluor: qHTS for Inhibitors of the vitamin D receptor (VDR): Hit Validation using a Fluorescein Assay; shares compounds with VDR inh; VDR-coactivator binding, fluorescein fluorescence polarization; Potency, µM (doses to about 57.1 µM), inactives show top-dose activity change, negative = inhibition, usual class: inhibitors; hit rate 48% among 840; further: potency means the concentration at half of the fitted maximal effect
VDR bla: qHTS for Inhibitors of the vitamin D receptor (VDR): Hit Validation using a Beta-Lactamase Assay | VDR beta-lactamase reporter cells, FRET ratio; cells co-treated with VDR agonist LG190178 | Potency, µM (series often up to 46.1 µM), inactives show top-dose activity change, negative = inhibition, actives largely listed as inhibitors | shares compounds with VDR inh | hit rate 23% among 840; further: potency means the concentration at half of the fitted maximal effect; on the % scale 0 is the no-effect control and ±100 the full control effect
VDR viability: qHTS for Inhibitors of the vitamin D receptor (VDR): Hit Validation using a Cytotoxicity Assay; shares compounds with VDR inh; cytotoxicity counter-screen, cell viability, qHTS; Potency, µM (doses to about 48.3 µM), without a hit: top-dose activity change, negative = cytotoxicity, actives largely listed as cytotoxic; hit rate 18% among 840; AID 602204, 2012;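 further: potency means the concentration at half of the fitted maximal effect; plate controls were DMSO for no effect and high-concentration cycloheximide for full effect; nearly all actives have a fitted effect of over 75% in size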
* marks the source's active call; other numbers are inactive results; [ ] = remark or other dose. Unless noted, the call rests on the fitted dose curve; in most records, active means well fitted curve in the direction sought with a large enough effect; inconclusive means small, poorly fitted or top-dose-only effect, or another doubt; inactive means no such curve, though single readings can be large; an effect the other way counts as inactive or inconclusive.

How did CCOC(=O)N1CCN(S(=O)(=O)c2ccc(Cl)cc2)CC1 do in these assays?
CCT modulator: -1; VDR inh: -9%; Sfp PPTase inh: 2%; Mm-Cpn inhibitor: 1%; PLK1 PBD inh: 2%

How did C=CCOc1nc2c(c(=O)n(C)c(=O)n2C)n1Cc1ccccc1 do in these assays?
CCT modulator: -1; VDR inh: 18%; G9a inh: -36%; Sfp PPTase inh: 4%; Mm-Cpn inhibitor: -2%; PLK1 PBD inh: -17%

How did CC(=O)N1CCN(C(=S)c2ccc(-c3ccc(Cl)cc3)o2)CC1 do in these assays?
CCT modulator: 3; VDR inh: 50µM*; G9a inh: 4µM*; Sfp PPTase inh: 32µM*; Mm-Cpn inhibitor: -8%; PLK1 PBD inh: 4.7µM*; VDR confirm: 27*; VDR FP fluor: inconclusive; VDR bla: 26%; VDR viability: 5%

What do the screens show for `COc1ccc2c(c1)Cc1sc(NC(=O)c3cccc(C)c3)nc1-2`?
VDR inh: 20µM*; G9a inh: inconclusive; VDR confirm: 7.1*; VDR FP fluor: 7.1µM*; VDR bla: inconclusive; VDR viability: inconclusive

Results for O=c1nc(/C=C/c2cc([N+](=O)[O-])ccc2Cl)cc(C(F)(F)F)[nH]1 ?
CCT modulator: 1; VDR inh: inconclusive; G9a inh: inconclusive; Sfp PPTase inh: -6%; Mm-Cpn inhibitor: -2%; PLK1 PBD inh: -27%; VDR confirm: 3.2*; VDR FP fluor: 3.2µM*; VDR bla: inconclusive; VDR viability: -6%

Results for COc1ccccc1/C=C1\CCCC2=C1Nc1nnnn1C2c1ccccc1OC (stereo not given) ?
CCT modulator: -2; VDR inh: inconclusive; G9a inh: 10µM*; Sfp PPTase inh: 50µM*; Mm-Cpn inhibitor: -2%; PLK1 PBD inh: inconclusive; VDR confirm: inconclusive; VDR FP fluor: inconclusive; VDR bla: inconclusive; VDR viability: -4%

What do the screens show for `Cc1cc(C)c(OCCOCCN2CCCC2)c(C)c1`?
CCT modulator: -4; VDR inh: -4%; PLK1 PBD inh: -2%

What do the screens show for `CN(Cc1ccccc1)C(=O)Nc1ccc2c(c1)N(C)C(=O)c1ccccc1S2`?
VDR inh: 14%; G9a inh: inconclusive

Results for CC(=O)Nc1ccc(NC(=O)c2cc3c(=O)n(Cc4cccnc4)ccc3nc2C)cc1 ?
VDR inh: 11%; G9a inh: -1%[59 µM]

What do the screens show for `CCOC(=O)C1=C(Cc2ccc(F)cc2)C(=O)c2ccccc2C1=O`?
CCT modulator: -3; VDR inh: 4.5µM*; G9a inh: 8.9µM*; Sfp PPTase inh: 8.9µM*; Mm-Cpn inhibitor: 0%; PLK1 PBD inh: 9.5µM*; VDR confirm: 5.3*; VDR FP fluor: inconclusive; VDR bla: -9%; VDR viability: -18%
